Experimental findings from PubChem BioAssay (NCATS) are described below.

Experiment [1] addresses Glutathione peroxidase 1 (Homo sapiens) (UniProt P07203). Put plainly: Primary qHTS Assay for Inhibitors of Recombinant Selenoprotein Glutathione Peroxidase 1 (GPX1) (AID 1845191). Further: nearly all actives have a fitted effect of over 65% in size. On activity, negative = inhibition: on the % scale 0 is the no-effect control and ±100 the full control effect. The essentials:
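10 nM GPX1 + cpd, 30 min RT; start w/ 1 mM GSH, 0.5 mM cumene hydroperoxide, 0.5 mM NADPH, 100 nM GR, 0.01% BSA; buffer 50 mM Tris-HCl pH 7.5, 2 mM EDTA, 150 mM NaCl; Fl 340/450, 0 & 15 min.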
Background: In qHTS, concentration-response curves come from the screen itself.

Experiment [2] concerns the target Phospholipid hydroperoxide glutathione peroxidase GPX4 (Homo sapiens) (UniProt P36969). Put plainly: Primary qHTS Assay for Inhibitors of Recombinant Selenoprotein Glutathione Peroxidase 4 (GPX4) (AID 1845192). Further: nearly all actives have a fitted effect of over 65% in size. The essentials: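 NADPH consumption, followed by fluorescence at 340/450 nm between 0 and 15 min, reports GPX4 activity via coupled glutathione reductase (100 nM). Enzyme 200 nM was pre-exposed to compound 30 min; 0.5 mM cumene hydroperoxide and 1 mM GSH served as substrates.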

For experiment [3], the target named is Luciferin 4-monooxygenase (Photinus pyralis) (UniProt P08659). As to the kind of experiment: Primary firefly luciferase (FLuc) qHTS assay for identification of artifact compounds. (AID 1845220). Further: nearly all actives have a fitted effect of over 60% in size. The essentials:
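Cell-free, 1536-well qHTS. Buffer pH 7.6 with 0.01% Tween-20 and 0.05% BSA; 10 uM D-luciferin, 10 uM ATP; 10 nM P. pyralis luciferase; luminescence after 5 min.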

The nature of experiment [4]: Primary fluorescence-based thiol-reactive (MSTI) qHTS assay for identification of artifact compounds. (AID 1845221). Further: nearly all actives have a fitted effect of over 65% in size. Further: potency means the concentration at half of the fitted maximal effect.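 On activity change, negative = thiol reactive: series mostly up to about 54 µM; thiol-reactive compounds lower the probe fluorescence signal.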 The essentials:
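Reactivity toward the thiol probe MSTI (4 uM) is scored by fluorescence at Ex/Em 525/598 nm after 1 h at room temperature. Acetyl-MSTI and MSTI define the activity scale.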

Experiment [5] relates to Nanoluciferase (engineered Oplophorus gracilirostris luciferase). Put plainly: Primary Nanoluciferase (NLuc) qHTS assay for identification of artifact compounds. (AID 1845222).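 Further: series mostly up to about 54 µM; 0% = DMSO and -100% = no enzyme.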 The method, boiled down:
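Compounds are pinned into diluted (1:55) conditioned medium of NLuc-expressing S16 cells and held 15 min at room temperature protected from light. Nano-Glo substrate follows, and luminescence is read 5 min later.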

Experiment [6] can be described thus: Primary redox qHTS assay for identification of artifact compounds. (AID 1845223).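 Further: 0% = DMSO and 100% = reference compound.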 The method, boiled down:
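Amplex Red (25 uM) and HRP (250 mU/mL) in HBSS, with compounds for 15 min, then 250 uM DTT for 30 min, room temperature, dark. Fluorescence 525/598 nm read; normalized to DMSO and 10 uM DA3003; Hill fit.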

Values without a mark were called inactive. Inconclusive results are not listed. Activity calls are given as the source filed them. The call rests on the fitted dose curve; in most records, active means well fitted curve in the direction sought with a large enough effect; inconclusive means small, poorly fitted or top-dose-only effect, or another doubt; inactive means no such curve, though single readings can be large; an effect the other way counts as inactive or inconclusive.

Chain of Phospholipid hydroperoxide glutathione peroxidase GPX4 (Homo sapiens) (P36969 whole entry, looked up): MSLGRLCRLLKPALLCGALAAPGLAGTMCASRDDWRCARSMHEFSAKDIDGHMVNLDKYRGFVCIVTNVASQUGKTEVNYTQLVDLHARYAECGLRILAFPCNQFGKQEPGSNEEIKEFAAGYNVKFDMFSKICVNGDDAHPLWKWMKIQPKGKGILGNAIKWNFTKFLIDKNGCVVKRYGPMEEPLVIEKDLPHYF
Chain of Glutathione peroxidase 1 (Homo sapiens) (P07203 whole entry, looked up): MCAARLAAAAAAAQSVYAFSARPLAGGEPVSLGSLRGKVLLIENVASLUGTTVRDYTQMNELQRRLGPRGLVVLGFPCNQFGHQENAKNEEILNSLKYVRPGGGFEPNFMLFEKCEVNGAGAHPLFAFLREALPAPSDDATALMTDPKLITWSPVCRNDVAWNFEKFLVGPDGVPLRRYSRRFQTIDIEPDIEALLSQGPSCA

For the compound `N#Cc1cccc(-c2c[nH]c3ncnc(N4CCOCC4)c23)c1`, the Potency result in experiment [1], in experiment [2], in experiment [3], in experiment [4], in experiment [5] and in experiment [6] was “inactive” each time.

`C=C1CCC2C(C)(C(=O)OC)CCCC2(C)C1CCC1=CCOC1=O` (stereo not drawn): the Potency entry in experiment [1], in experiment [2], in experiment [3], in experiment [4], in experiment [5] and in experiment [6] was “inactive” throughout.

With `CC(C)=C1C[C@@]2(C)C(=CC1=O)CC[C@@H](O)[C@@H]2C`, the Potency result in experiment [1], in experiment [2], in experiment [3], in experiment [4], in experiment [5] and in experiment [6] was “inactive” in each case.

`O=C(O)CC1CCC(c2ccc(-c3ccc(Nc4ccc(C(F)(F)F)nc4)cn3)cc2)CC1` (stereo not drawn): the Potency result in experiment [1], in experiment [2], in experiment [3], in experiment [4], in experiment [5] and in experiment [6] was “inactive” each time.

Take `C/C=C(/C)C(=O)OC1C(OC(C)=O)C23C(O)OC4(CCC5C6(C)CCC(OC7OC(C(=O)O)C(O)C(OC8OC(CO)C(O)C(O)C8OC8OC(C)C(O)C(O)C8OC8OCC(O)C(O)C8O)C7OC7OC(CO)C(O)C(O)C7O)C(C)(C)C6CCC5(C)C4(C)CC2OC(C)=O)C3CC1(C)C` (stereo not drawn): the Potency entry in experiment [1] and in experiment [2] was “inactive” each time. The outcome in experiment [3] was “inactive [at 11.6 µM]”. Moreover, the activity change, negative = thiol reactive in experiment [4] is 196% [at 11.5 µM]. The activity, negative = inhibition in experiment [5] was 0.798% [at 11.6 µM]. Moreover, the redox activity (% of DA3003) in experiment [6] was 6.91% [at 11.5 µM].

`CC1=C(CO)CC(C(C)C2CCC3C4CC=C5CC(OC6OC(COC7OC(CO)C(O)C(O)C7O)C(O)C(O)C6O)CC(O)C5(C)C4CCC23C)OC1=O` (stereo not drawn): the Potency result in experiment [1], in experiment [2], in experiment [3], in experiment [4], in experiment [5] and in experiment [6] was “inactive” in each case.

For `CC1=CCC(O)C2(C)CCC3C(C)C(=O)OC3C12` (stereo not drawn), the Potency result in experiment [1], in experiment [2], in experiment [3], in experiment [4], in experiment [5] and in experiment [6] was “inactive” in each case.

In the case of `C=C(C)[C@@H]1CC[C@]2(C)CC[C@]3(C)C(CCC4[C@@]5(C)CC[C@H](O)C(C)(C)C5CC[C@]43C)C12` (stereo partly drawn), the Potency result in experiment [1], in experiment [2], in experiment [3], in experiment [4], in experiment [5] and in experiment [6] was “inactive” throughout.

For `C=C(C)[C@@H]1CC[C@]2(CO)CC[C@]3(C)[C@H](CC[C@@H]4[C@@]5(C)CC[C@H](O)C(C)(C)[C@@H]5CC[C@]43C)[C@@H]12`, the Potency result in experiment [1], in experiment [2], in experiment [3], in experiment [4], in experiment [5] and in experiment [6] was “inactive” in each case.

Consider `C=C1C(O)CCC2(C)CC3(OC)OC(=O)C(C)=C3CC12` (stereo not drawn), for which the Potency result in experiment [1], in experiment [2], in experiment [3], in experiment [4], in experiment [5] and in experiment [6] was “inactive” in each case.

`O=C(OC(C(F)(F)F)C(F)(F)F)N1CCN(Cc2cccc(Oc3ccccc3)c2)CC1`: the Potency entry in experiment [1], in experiment [2], in experiment [3], in experiment [4], in experiment [5] and in experiment [6] was “inactive” throughout.

In the case of `C[C@]1(C2CCCC2)Cc2cc(OCC(=O)O)c(Cl)c(Cl)c2C1=O`, the Potency entry in experiment [1], in experiment [2], in experiment [3], in experiment [4], in experiment [5] and in experiment [6] was “inactive” in each case.

On to `Cc1ccc(-c2c(-c3nn(C)c4ncnc(N5CCC(N6CCCCC6)C5)c34)cnn2C)cc1` (stereo not drawn), for which the Potency entry in experiment [1], in experiment [2], in experiment [3], in experiment [4], in experiment [5] and in experiment [6] was “inactive” each time.

On to `CN(C)C(=O)C(O)C(Cc1ccccc1)NC(=O)c1cc2cc(Cl)ccc2[nH]1` (stereo not drawn), for which the Potency entry in experiment [1], in experiment [2], in experiment [3], in experiment [4], in experiment [5] and in experiment [6] was “inactive” throughout.

With `COc1cc(C2OCC3(O)C(c4ccc(O[C@@H]5O[C@H](CO)[C@@H](O)[C@H](O)[C@H]5O)c(OC)c4)OCC23O)ccc1O` (stereo partly drawn), the Potency result in experiment [1], in experiment [2], in experiment [3], in experiment [4], in experiment [5] and in experiment [6] was “inactive” throughout.

As to `CC1CC2OCC3(O)CCC(O)C(C14CC(c1ccoc1)OC4=O)C23CO` (stereo not drawn), the Potency result in experiment [1], in experiment [2], in experiment [3], in experiment [5] and in experiment [6] was “inactive” in each case. For the same compound, the Potency in experiment [4] is 3.29 µM (active).

In the case of `CC1=C[C@H](O)[C@H]2C(C)(C)CCC[C@]2(C)[C@@]1(O)CO`, the Potency result in experiment [1], in experiment [2], in experiment [3], in experiment [4], in experiment [5] and in experiment [6] was “inactive” each time.

For the compound `C/C=C1/C[N+](C)([O-])C2Cc3c([nH]c4ccccc34)C(=O)CC1C2C(=O)OC` (stereo not drawn), the Potency result in experiment [1], in experiment [2], in experiment [3], in experiment [4], in experiment [5] and in experiment [6] was “inactive” throughout.

With `C=C1C(O)CC2C(C(=O)O)=COC(OC3OC(CO)C(O)C(O)C3OC(=O)/C=C\c3ccc(O)cc3)C12` (stereo not drawn), the Potency result in experiment [1], in experiment [2], in experiment [3], in experiment [5] and in experiment [6] was “inactive” throughout. In addition, the Potency in experiment [4] is 4.62 µM (active).

Turning to `CC(C)(O)[C@@H]1CC[C@]2(CO)[C@@H](O)CC[C@](C)(O)[C@H]2[C@@H]1O[C@@H]1O[C@H](CO)[C@@H](O)[C@H](O)[C@H]1O`, the Potency entry in experiment [1], in experiment [2], in experiment [3], in experiment [4], in experiment [5] and in experiment [6] was “inactive” each time.

For `CC(=C\C(C)O)/C=C(\C)C(=O)CC1CC(CC(N)=O)CC(=O)O1` (stereo not drawn), the Potency entry in experiment [1], in experiment [2], in experiment [3], in experiment [4], in experiment [5] and in experiment [6] was “inactive” in each case.

In the case of `CC(C)C1C(OC(=O)/C=C/c2ccccc2)CC2(C)OC2CCC2(C)OC2C1O` (stereo not drawn), the Potency result in experiment [1], in experiment [2], in experiment [3], in experiment [4], in experiment [5] and in experiment [6] was “inactive” each time.

Turning to `C[C@]1(OC(=O)/C=C/c2ccc(O)cc2)C[C@@H](O)[C@]2(O)C=CO[C@@H](O[C@@H]3O[C@H](CO)[C@@H](O)[C@H](O)[C@H]3O)C12` (stereo partly drawn), the Potency result in experiment [1], in experiment [2], in experiment [3], in experiment [4], in experiment [5] and in experiment [6] was “inactive” each time.
